# Measurements taken from PubChem BioAssay (NCATS).
# Values joined by “and” are separate entries in the source; they are usually repeats but may differ in a detail not shown here. Equal entries are not always repeated. Values without a mark were called inactive. Results filed as inconclusive are left out. Where a call stands in place of a potency, no number is given. Active and inactive are the calls of the source. Unless noted, calls come from the whole dose curve; as a rule, active = well fitted curve in the direction sought with a large enough effect; inconclusive = small, poorly fitted or top-dose-only effect, or another doubt; inactive = no such curve, though single readings can be large; an effect the other way counts as inactive or inconclusive.
# What was measured:
# [1] = biological target: Glucocorticoid receptor (Homo sapiens) (UniProt P04150); test: GR-GFP Redistribution (AID 450;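 active = compounds whose dose series gives a full or clear partial fitted curve of increased nuclear translocation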; note: potency is the fitted concentration of half-maximal effect); details: U2OS GR-GFP nuclear translocation, laser cytometry, 2 h
# Chain of Glucocorticoid receptor (Homo sapiens) (P04150 whole entry, looked up, the tested form may be a part): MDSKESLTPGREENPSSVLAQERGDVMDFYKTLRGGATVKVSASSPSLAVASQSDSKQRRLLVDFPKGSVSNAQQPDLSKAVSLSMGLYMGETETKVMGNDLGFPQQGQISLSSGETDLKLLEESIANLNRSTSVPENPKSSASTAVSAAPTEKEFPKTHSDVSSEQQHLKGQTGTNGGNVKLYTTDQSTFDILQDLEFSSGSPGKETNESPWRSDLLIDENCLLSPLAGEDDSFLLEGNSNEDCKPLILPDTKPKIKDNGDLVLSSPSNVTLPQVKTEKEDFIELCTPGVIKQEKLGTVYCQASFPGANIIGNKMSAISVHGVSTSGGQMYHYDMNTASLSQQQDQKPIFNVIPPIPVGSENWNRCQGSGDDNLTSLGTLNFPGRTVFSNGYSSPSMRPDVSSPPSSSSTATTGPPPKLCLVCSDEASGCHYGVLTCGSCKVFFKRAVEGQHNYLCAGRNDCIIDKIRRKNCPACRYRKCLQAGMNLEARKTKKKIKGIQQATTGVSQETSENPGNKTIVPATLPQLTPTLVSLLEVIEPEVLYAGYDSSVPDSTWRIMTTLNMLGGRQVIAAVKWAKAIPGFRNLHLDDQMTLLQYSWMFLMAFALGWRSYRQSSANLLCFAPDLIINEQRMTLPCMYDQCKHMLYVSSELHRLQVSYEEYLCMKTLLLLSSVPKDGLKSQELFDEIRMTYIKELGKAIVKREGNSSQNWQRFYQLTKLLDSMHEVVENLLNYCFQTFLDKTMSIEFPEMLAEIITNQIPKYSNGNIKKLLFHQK
# [2] = biological target: Glucocorticoid receptor (Homo sapiens) (UniProt P04150); test: GR-EFC Redistribution (AID 451; calls by dose curve; note: potency is the fitted concentration of half-maximal effect); details: CHO-K1 GR-EFC translocation, beta-gal luminescence, 2 h
# Procedure, shortened: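 Translocation of GR-ED fusion to nuclear EA restores b-gal, read by luminescence after 1 h room-temperature detection. Engineered CHO-K1 biosensor cells, 1,000/well, exposed 2 h at 37 C to titrations up to 46 uM final.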
# [3] = biological target: Mitogen-activated protein kinase 10 (Mus musculus) (UniProt Q61831); test: JNK3 AlphaScreen Assay (AID 530; active = well fitted curve in either direction with a large enough effect, not every such curve was filed as active;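 note: kinase came from lysate of stimulated human HepG2 cells; signal reports phosphorylation of biotinylated GST-cJun 1-79 at Ser73 with 10 µM ATP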); details: JNK3 lysate, c-Jun phosphorylation; series mostly up to 25.6 µM
# Procedure, shortened: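 Kinase buffer: 20 mM Tris-HCl pH 7.6, 10 mM MgCl2, 1 mM DTT, 0.1 mM Na3VO4, 0.01% Tween-20; ATP 10 uM. Substrate biotin-GST-cJun(1-79), enzyme from activated HepG2 lysates. Detection by Ser73 phospho-antibody AlphaScreen.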
# [4] = biological target: 3',5'-cyclic-AMP phosphodiesterase 4B (Homo sapiens) (UniProt Q07343); test: qHTS Assay for Inhibitors of PDE-IV (AID 607; active = well fitted activation curve with a large enough effect in the main read-out, with a control signal flat, not every such curve was filed as active); details: HEK293 ACTOne CNG channel cells, membrane potential fluorescence; series mostly up to 22.9 µM
# Chain of 3',5'-cyclic-AMP phosphodiesterase 4B (Homo sapiens) (Q07343 whole entry, looked up): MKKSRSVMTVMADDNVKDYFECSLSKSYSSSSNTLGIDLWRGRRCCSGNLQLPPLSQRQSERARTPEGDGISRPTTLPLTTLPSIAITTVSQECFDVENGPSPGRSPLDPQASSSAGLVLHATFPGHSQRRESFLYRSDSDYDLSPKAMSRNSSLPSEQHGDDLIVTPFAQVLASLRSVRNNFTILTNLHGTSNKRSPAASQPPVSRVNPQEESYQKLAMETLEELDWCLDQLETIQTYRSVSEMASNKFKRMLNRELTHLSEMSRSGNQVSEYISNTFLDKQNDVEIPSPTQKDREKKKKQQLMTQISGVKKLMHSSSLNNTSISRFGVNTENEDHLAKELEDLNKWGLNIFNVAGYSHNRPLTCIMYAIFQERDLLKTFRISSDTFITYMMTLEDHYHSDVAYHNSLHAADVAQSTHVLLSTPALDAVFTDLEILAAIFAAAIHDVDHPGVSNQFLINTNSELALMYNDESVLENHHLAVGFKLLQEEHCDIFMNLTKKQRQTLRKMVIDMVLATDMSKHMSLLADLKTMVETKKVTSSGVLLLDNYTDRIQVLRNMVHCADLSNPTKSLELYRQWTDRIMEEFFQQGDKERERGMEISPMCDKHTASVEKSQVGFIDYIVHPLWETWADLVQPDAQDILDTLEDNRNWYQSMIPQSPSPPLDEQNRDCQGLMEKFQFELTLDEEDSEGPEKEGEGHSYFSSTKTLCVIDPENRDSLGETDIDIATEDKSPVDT
# Procedure, shortened: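 Live HEK293 cells with a modified cyclic nucleotide-gated (CNG) channel report intracellular cAMP via membrane-potential dye fluorescence (ex 535/em 590 nm). Endogenous PDE-IV was targeted. Compounds were tested at up to 22.9 uM final; RO 20-1724 100 uM served as control.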
# [5] = Stat Signaling Pathway (AID 446; active = well fitted curve in either direction with a large enough effect, not every such curve was filed as active;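 note: ME-180 cervical cancer cells given 40 pM IL-6 alongside compound; SIE-controlled beta-lactamase reporter measured as 460/530 nm FRET emission ratio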); details: ME-180 (cervical carcinoma) SIE beta-lactamase reporter, IL-6 stimulated, 5 h; series mostly up to 17.2 µM
# Procedure, shortened: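 Overnight-plated ME-180 cells bearing a STAT Inducible Element beta-lactamase reporter; 5 h co-exposure to compound and 40 pM IL-6; values normalized to 300 pM IL-6 and 125 nM JAK inhibitor controls.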
# [6] = Cell Viability - N2a (AID 540); details: N2a mouse neuroblastoma cell viability; series mostly up to 92.2 µM;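 note: cells exposed to compound for 40 h at 37 °C; nearly all actives have a fitted effect of over 45% in size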
# Procedure, shortened: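 In this qHTS cytotoxicity screen, ATP-dependent luciferase luminescence reports viable N2a cells after a 40 hr compound exposure in complete culture medium. Potencies are AC50 values from standard Hill equation fits.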
# [7] = Cell Viability - NIH 3T3 (AID 541); details: NIH 3T3 cell viability, qHTS; activity change, negative = cytotoxicity: at 92.2 µM (top of the series);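 note: cells exposed to compound for 40 hours; nearly all actives have a fitted effect of over 25% in size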
# Procedure, shortened: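 In this cytotoxicity screen, acute toxicity is scored as an ATP drop measured by CellTiter-Glo in NIH 3T3 fibroblasts following a 40 hr, 37 °C incubation with compound.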
# [8] = Cell Viability - HUV-EC-C (AID 542); details: HUV-EC-C endothelial cell viability, qHTS; series mostly up to 92.2 µM;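 note: cells exposed to compound for 40 hours; nearly all actives have a fitted effect of over 35% in size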
# Procedure, shortened: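 Concentration-dependent ATP loss in HUV-EC-C cells is the measure. Exposure lasts 40 hr at 37 °C; luminescence follows CellTiter-Glo addition, and Hill fits give AC50.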
# [9] = Cell Viability - SH-SY5Y (AID 544); details: SH-SY5Y neuroblastoma cell viability; viability change, negative = cytotoxic: at 92.2 µM (top of the series);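 note: cells exposed to compound for 40 hours; nearly all actives have a fitted effect of over 55% in size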
# Procedure, shortened: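 Quantitative HTS in SH-SY5Y neuroblastoma cells, 40 hr treatment at 37 °C, ATP content by luciferase luminescence; AC50 from Hill fits.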
# [10] = Cell Viability - Renal Proximal Tubule (AID 545); details: renal proximal tubule cells viability, primary cells of rat origin; series mostly up to 91.7 µM;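 note: cells exposed to compound for 40 hours; nearly all actives have a fitted effect of over 40% in size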
# Procedure, shortened: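 Primary rat renal proximal tubule cells (1000/well) were treated with compounds for 40 hr at 37 °C in complete medium. Intracellular ATP was measured by CellTiter-Glo luminescence, and AC50 values came from Hill-equation fits of concentration-response data.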
# [11] = Cell Viability - Mesenchymal (AID 546); details: mesenchymal cells viability, qHTS; series mostly up to 91.7 µM;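 note: cells exposed to compound for 40 hours before reading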
# Procedure, shortened: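 CellTiter-Glo luminescence (intracellular ATP, 20 min room temperature) after 40 hr compound exposure at 37 °C of 1000 glomerulus-derived human kidney mesenchymal cells/well; AC50 values obtained by fitting qHTS concentration-response data to the Hill equation.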
# [12] = Cellular Toxicity (caspase-3) HepG2 (AID 654); details: HepG2 caspase-3 activation, luminescence, 0% = DMSO only, 100% = tamoxifen; series mostly up to 92.2 µM;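 note: cells exposed to compound for 16 hours before reading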
# Procedure, shortened: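 Concentration-response AC50 values reflect caspase-3/7 induction in HepG2 cells after 16 hours of compound exposure, quantified by luminescence from liberated aminoluciferin and referenced to 100 uM tamoxifen as full stimulation.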
# [13] = Cellular Toxicity (caspase-3) Jurkat (AID 655); details: Jurkat caspase-3 activation, luminescence, DMSO = 0%, tamoxifen = 100%; at 92.2 µM (top of the series);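 note: cells exposed to compound for 16 h at 37 °C before reading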
# Procedure, shortened: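 Jurkat cells (5000/well) in complete medium were treated with compounds for 16 hr at 37 °C, then Caspase-Glo 3/7 luminescence was read after 20 min at room temperature. Data normalized to DMSO (basal) and 100 uM tamoxifen (100%); AC50 from Hill fit.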
# [14] = Cellular Toxicity (caspase-3) SHSY5Y (AID 657); details: SH-SY5Y caspase-3 activation, DMSO zero, 10 µM staurosporine = 100%; series mostly up to 91.7 µM
# Procedure, shortened: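 SH-SY5Y human neuroblastoma cells (1500/well) were treated with compounds for 16 h at 37 °C, then Caspase-Glo 3/7 luminescence was read after 1 h at room temperature. Data normalized to DMSO and 10 uM staurosporine; AC50 from Hill fits.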
# [15] = Cellular Toxicity (caspase-3) BJ (AID 658); details: BJ fibroblasts, luminescence, normalized: DMSO 0%, staurosporine 100%; series mostly up to 91.7 µM
# Procedure, shortened: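 Caspase-Glo 3/7 luminescence, read 1 hr after reagent at room temperature, in normal BJ fibroblasts exposed 16 hours at 37 °C. AC50 values from Hill-equation concentration-response, scaled between DMSO basal and 10 uM staurosporine as 100%.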
# [16] = Cellular Toxicity (caspase-3) MRC-5 (AID 659); details: MRC-5 cells, luminescence, normalized: DMSO 0%, 10 µM staurosporine 100%; series mostly up to 91.7 µM
# Procedure, shortened: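 Luminescent Caspase-Glo 3/7 read-out (1 h, room temperature) after a 16 h, 37 °C compound exposure of MRC-5 lung fibroblasts at 1500 cells/well. Concentration-response AC50 from Hill equation; 0% DMSO, 100% 10 uM staurosporine.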
# [17] = Cellular Toxicity (caspase-3) Mesangial (AID 660); details: mesangial cells, normalized: DMSO 0%, 100 µM tamoxifen 100%; series mostly up to 91.7 µM;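 note: combined caspase 3 and 7 activity read by Caspase-Glo luminescence; cells exposed to compound for 16 h before the caspase read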
# Procedure, shortened: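 AC50 values come from Hill-equation fits of caspase 3/7 activation, measured as Caspase-Glo luminescence in human glomerular mesangial cells exposed to compound for 16 h at 37 °C; 100% set by 100 uM tamoxifen.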
# [18] = Cellular Toxicity (caspase-3) SK-N-SH (AID 661); details: SK-N-SH caspase-3 activation, qHTS, DMSO as zero, staurosporine as full; series mostly up to 91.7 µM
# Procedure, shortened: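 Apoptosis readout in SK-N-SH neuroblastoma: Caspase-Glo 3/7 luminescence following 16 hr treatment in complete culture medium. Normalization used DMSO and 10 uM staurosporine controls.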
# [19] = Cellular Toxicity (caspase-3) H-4-II-E (AID 663); details: H-4-II-E rat hepatoma; Potency: caspase-3 activation; series mostly up to 92.2 µM;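 note: cells exposed to compound for 16 hr before readout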
# Procedure, shortened: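 Caspase 3/7 activation measured by luminescent aminoluciferin substrate cleavage after 16 hr compound treatment of H-4-II-E cells in complete medium. Increase normalized between DMSO (basal) and 100 uM tamoxifen (100%); Hill-equation AC50 from concentration-response.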
# [20] = Cell Viability - H-4-II-E (AID 543); details: H-4-II-E rat hepatoma viability; series mostly up to 92.2 µM;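 note: cells exposed to compound for 40 hours; nearly all actives have a fitted effect of over 35% in size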
# Procedure, shortened: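 AC50 from Hill-modelled qHTS concentration-response curves. H-4-II-E rat hepatoma cells in complete medium, 40 hr exposure at 37 °C, viability by CellTiter-Glo ATP luminescence.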
smiles,measurement,setting,value
C[N+]12CCC(CC1)C(OC(=O)C(O)(c1ccccc1)c1ccccc1)C2 (stereo not drawn),Potency,[1],> 20.6 µM
CCc1oc2ccccc2c1C(=O)c1cc(Br)c(O)c(Br)c1,Potency,[1],> 20.6 µM and > 46 µM
same,Potency,[2],> 20.6 µM and > 9.22 µM
same,Potency,[3],inactive
same,outcome,[4],inactive
COc1cc(N)c(Cl)cc1C(=O)NC1CCN(Cc2ccccc2)CC1,outcome,[5],inactive
same,Potency,[1],> 20.6 µM
same,Potency,[2],> 20.6 µM
same,Potency,[3],inactive
same,outcome,[4],inactive
C[N+]1(C)CCC(=C(c2ccccc2)c2ccccc2)CC1,outcome,[5],inactive
same,Potency,[1],> 20.6 µM
same,Potency,[2],> 20.6 µM
same,Potency,[3],inactive
same,outcome,[4],inactive
CC(C)(C)NC[C@H](O)COc1cccc2c1CCCC2=O,outcome,[5],inactive
same,Potency,[1],> 20.6 µM
same,Potency,[2],> 20.6 µM
same,Potency,[3],inactive
same,outcome,[4],inactive
CC[N+](C)(CC)CCOC(=O)C(O)(c1ccccc1)C1CCCCC1 (stereo not drawn),Potency,[1],> 20.6 µM
Nc1ccc(S(=O)(=O)Nc2cnc3ccccc3n2)cc1,Potency,[1],> 20.6 µM and > 46 µM
same,Potency,[2],> 20.6 µM and > 9.22 µM
same,Potency,[3],inactive
same,outcome,[4],inactive
CNCCc1ccccn1,Potency,[1],> 20.6 µM
same,Potency,[2],> 20.6 µM
same,Potency,[3],inactive
same,outcome,[4],inactive
CCOc1ccc(NC(C)=O)cc1,Potency,[1],> 20.6 µM
same,Potency,[2],> 20.6 µM
same,Potency,[3],inactive
same,Potency,[6],inactive
same,"activity change, negative = cytotoxicity",[7],-21.8%
same,outcome,[8],inactive
same,"viability change, negative = cytotoxic",[9],-11.1%
same,outcome,[10],inactive
same,outcome,[11],inactive
same,outcome,[4],inactive
same,outcome,[12],inactive
same,caspase-3 activation,[13],-0.173%
same,outcome,[14],inactive
same,outcome,[15],inactive
same,outcome,[16],inactive
same,outcome,[17],inactive
same,outcome,[18],inactive
same,Potency,[19],inactive
CCCN(CCC)S(=O)(=O)c1ccc(C(=O)O)cc1,outcome,[5],inactive
same,Potency,[1],> 20.6 µM
same,Potency,[2],> 20.6 µM
same,Potency,[3],inactive
same,Potency,[6],inactive
same,"activity change, negative = cytotoxicity",[7],-2.58%
same,outcome,[8],inactive
same,Potency,[20],inactive
same,"viability change, negative = cytotoxic",[9],-4.3%
same,outcome,[10],inactive
same,outcome,[11],inactive
same,outcome,[4],inactive
same,outcome,[12],inactive
same,caspase-3 activation,[13],1.65%
same,outcome,[14],inactive
same,outcome,[15],inactive
same,outcome,[16],inactive
same,outcome,[17],inactive
same,outcome,[18],inactive
same,Potency,[19],inactive
CC(C)(C)NC[C@H](O)COc1nsnc1N1CCOCC1,Potency,[1],> 46 µM and > 20.6 µM
same,Potency,[2],> 46 µM and > 20.6 µM
same,Potency,[3],inactive
same,outcome,[4],inactive
CN1CCC(OC(c2ccccc2)c2ccccc2)CC1,outcome,[5],inactive
same,Potency,[2],> 20.6 µM
same,Potency,[3],inactive
same,outcome,[4],inactive
Cc1c(-c2ccccc2)oc2c(C(=O)OCCN3CCCCC3)cccc2c1=O,Potency,[1],> 20.6 µM
same,Potency,[2],> 20.6 µM
same,Potency,[3],inactive
CCCCN1C[C@H](O)[C@@H](O)[C@H](O)[C@H]1CO,Potency,[1],> 20.6 µM
COc1ccc(C(Cl)=C(c2ccc(OC)cc2)c2ccc(OC)cc2)cc1,Potency,[1],> 20.6 µM
same,Potency,[2],> 20.6 µM
same,Potency,[3],inactive
same,Potency,[6],inactive
same,"activity change, negative = cytotoxicity",[7],-7.28%
same,outcome,[8],inactive
same,"viability change, negative = cytotoxic",[9],-10.7%
same,outcome,[10],inactive
same,outcome,[11],inactive
same,outcome,[12],inactive
same,caspase-3 activation,[13],2.72%
same,outcome,[14],inactive
same,outcome,[15],inactive
same,outcome,[16],inactive
same,outcome,[17],inactive
same,outcome,[18],inactive
same,Potency,[19],inactive
CC(=O)O[C@]1(C(C)=O)CC[C@H]2[C@@H]3C=C(C)C4=CC(=O)CC[C@]4(C)[C@H]3CC[C@@]21C,Potency,[1],0.00185 µM (active)
CN(C)CCOC(=O)C(c1ccccc1)C1(O)CCCC1 (stereo not drawn),Potency,[1],> 20.6 µM
